Source: publication PMC7862700, “An all-to-all approach to the identification of sequence-specific readers for epigenetic DNA modifications on cytosine”

What was measured:
Experiment in all cases: DAPPL (digital affinity profiling via proximity ligation, sequencing); 10 mM Tris-HCl pH 7.5, 50 mM NaCl, 1 mM DTT, 4% glycerol, room temperature, 30 min; GST-TFs on glutathione beads, 16-mer random dsDNA library, 0.1% formaldehyde crosslink after washing; high values mean tight binding
FLI1 = target: T1, FLI1 (Homo sapiens, UniProt Q01543 1-452); details: protein: recombinant; tags: N-terminal GST; dsDNA, one strand shown
T1 sequence: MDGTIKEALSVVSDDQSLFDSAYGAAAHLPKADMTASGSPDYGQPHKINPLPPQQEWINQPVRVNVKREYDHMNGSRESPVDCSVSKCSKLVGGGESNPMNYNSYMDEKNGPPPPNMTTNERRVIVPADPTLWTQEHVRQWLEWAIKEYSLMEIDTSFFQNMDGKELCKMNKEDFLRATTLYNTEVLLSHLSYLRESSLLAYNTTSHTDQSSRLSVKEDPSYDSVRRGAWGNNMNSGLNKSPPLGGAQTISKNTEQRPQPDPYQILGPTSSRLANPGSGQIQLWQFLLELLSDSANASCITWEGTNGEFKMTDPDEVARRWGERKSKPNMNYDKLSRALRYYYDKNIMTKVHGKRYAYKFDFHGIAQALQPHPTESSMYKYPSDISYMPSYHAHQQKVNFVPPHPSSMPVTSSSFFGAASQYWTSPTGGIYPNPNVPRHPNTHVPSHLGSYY
Outline: (§1)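 Sequencing on an Illumina NextSeq500 followed washing, crosslinking with 0.1% formaldehyde, proximity ligation (BsaI/T4 ligase, 1 h, 37 °C) and PCR amplification of pools that had been incubated for 30 min at room temperature with 200 nmole of a random double-stranded 16-mer DNA library in Tris/NaCl/DTT/glycerol buffer. Each pool held DNA-barcoded human transcription factors, expressed in yeast as GST fusions and captured on glutathione beads, plus a tag-only sample. Binding signal is a hexamer's read frequency for a factor divided by its frequency in the tag-only sample.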

ELK1 = target: T2, ELK1 (Homo sapiens, UniProt P19419 1-428); details: protein: recombinant; tags: N-terminal GST; dsDNA, one strand shown
T2 sequence: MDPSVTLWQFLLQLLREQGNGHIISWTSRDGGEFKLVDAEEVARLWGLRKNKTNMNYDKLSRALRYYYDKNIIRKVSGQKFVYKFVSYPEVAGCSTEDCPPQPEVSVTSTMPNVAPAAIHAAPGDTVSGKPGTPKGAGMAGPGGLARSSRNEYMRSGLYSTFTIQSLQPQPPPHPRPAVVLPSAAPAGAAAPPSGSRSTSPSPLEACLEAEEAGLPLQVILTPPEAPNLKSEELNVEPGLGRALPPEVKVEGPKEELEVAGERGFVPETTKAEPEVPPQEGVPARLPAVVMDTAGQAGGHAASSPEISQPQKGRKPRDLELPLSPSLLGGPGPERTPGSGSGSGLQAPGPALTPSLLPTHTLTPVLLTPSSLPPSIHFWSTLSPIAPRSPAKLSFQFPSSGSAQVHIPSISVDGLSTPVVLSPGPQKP
Outline: as §1

GABPA = target: T3, GABPA (Homo sapiens, UniProt Q06546 1-454); details: protein: recombinant; tags: N-terminal GST; dsDNA, one strand shown
T3 sequence: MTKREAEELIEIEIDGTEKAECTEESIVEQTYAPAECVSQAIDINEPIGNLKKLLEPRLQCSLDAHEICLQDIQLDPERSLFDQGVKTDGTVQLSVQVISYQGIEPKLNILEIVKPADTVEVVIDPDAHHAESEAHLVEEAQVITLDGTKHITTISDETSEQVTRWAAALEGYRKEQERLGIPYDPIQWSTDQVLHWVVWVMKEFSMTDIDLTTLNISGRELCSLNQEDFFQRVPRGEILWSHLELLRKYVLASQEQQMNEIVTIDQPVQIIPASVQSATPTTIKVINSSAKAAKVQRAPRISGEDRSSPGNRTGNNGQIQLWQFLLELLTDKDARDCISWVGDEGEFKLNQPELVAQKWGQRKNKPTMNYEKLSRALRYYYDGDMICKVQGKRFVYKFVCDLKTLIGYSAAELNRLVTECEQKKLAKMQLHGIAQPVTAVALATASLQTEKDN
Outline: as §1

ERG = target: T4, ERG (Homo sapiens, UniProt P11308 1-479); details: protein: recombinant; tags: N-terminal GST; dsDNA, one strand shown
T4 sequence: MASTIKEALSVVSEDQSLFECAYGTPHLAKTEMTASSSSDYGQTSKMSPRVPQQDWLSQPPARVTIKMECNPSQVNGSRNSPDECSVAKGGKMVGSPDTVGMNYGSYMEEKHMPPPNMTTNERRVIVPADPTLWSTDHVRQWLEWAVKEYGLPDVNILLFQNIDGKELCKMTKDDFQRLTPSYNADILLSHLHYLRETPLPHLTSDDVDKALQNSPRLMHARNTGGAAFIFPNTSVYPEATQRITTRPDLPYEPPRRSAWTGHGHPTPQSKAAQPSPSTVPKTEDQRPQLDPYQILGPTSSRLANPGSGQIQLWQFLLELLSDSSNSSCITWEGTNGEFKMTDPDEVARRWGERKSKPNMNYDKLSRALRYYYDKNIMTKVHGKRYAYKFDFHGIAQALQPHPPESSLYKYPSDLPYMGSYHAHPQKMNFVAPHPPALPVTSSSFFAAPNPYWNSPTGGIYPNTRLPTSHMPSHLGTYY
Outline: as §1

ELF1 = ELF1 (Homo sapiens, UniProt P32519 1-619); details: protein: recombinant; tags: N-terminal GST; dsDNA, one strand shown
Sequence of ELF1 (P32519 whole entry): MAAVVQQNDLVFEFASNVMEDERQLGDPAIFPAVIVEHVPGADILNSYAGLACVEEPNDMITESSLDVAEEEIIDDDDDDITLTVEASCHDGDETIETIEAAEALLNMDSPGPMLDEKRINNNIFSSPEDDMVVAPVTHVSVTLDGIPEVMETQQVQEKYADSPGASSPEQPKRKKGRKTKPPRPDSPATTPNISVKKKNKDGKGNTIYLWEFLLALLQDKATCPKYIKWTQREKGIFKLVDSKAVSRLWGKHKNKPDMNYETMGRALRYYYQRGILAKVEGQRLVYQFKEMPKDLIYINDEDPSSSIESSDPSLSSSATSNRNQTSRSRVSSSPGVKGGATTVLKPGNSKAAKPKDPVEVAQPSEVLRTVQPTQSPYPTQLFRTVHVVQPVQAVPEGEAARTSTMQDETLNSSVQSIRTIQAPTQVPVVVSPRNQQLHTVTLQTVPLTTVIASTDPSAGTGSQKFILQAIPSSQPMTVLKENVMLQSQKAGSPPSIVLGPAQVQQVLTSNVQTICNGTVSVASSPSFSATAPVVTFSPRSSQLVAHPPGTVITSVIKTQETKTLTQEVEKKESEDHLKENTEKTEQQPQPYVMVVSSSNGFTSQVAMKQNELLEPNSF
Outline: as §1

EHF = target: T5, EHF (Homo sapiens, UniProt Q9NZC4 1-300); details: protein: recombinant; tags: N-terminal GST; dsDNA, one strand shown
T5 sequence: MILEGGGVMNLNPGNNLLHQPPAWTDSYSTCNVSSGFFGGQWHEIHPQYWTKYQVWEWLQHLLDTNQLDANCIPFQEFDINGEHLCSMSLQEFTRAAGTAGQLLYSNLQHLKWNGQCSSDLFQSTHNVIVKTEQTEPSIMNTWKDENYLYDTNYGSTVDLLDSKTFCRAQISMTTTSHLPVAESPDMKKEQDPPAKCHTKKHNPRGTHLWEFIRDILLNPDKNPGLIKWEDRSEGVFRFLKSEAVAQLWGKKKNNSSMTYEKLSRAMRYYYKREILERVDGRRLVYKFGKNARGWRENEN
Outline: as §1

SPI1 = SPI1 (Homo sapiens, UniProt P17947 1-270); details: protein: recombinant; tags: N-terminal GST; dsDNA, one strand shown
Outline: as §1

SPIB = SPIB (Homo sapiens, UniProt Q01892 1-262); details: protein: recombinant; tags: N-terminal GST; dsDNA, one strand shown
Sequence of SPIB (Q01892 whole entry): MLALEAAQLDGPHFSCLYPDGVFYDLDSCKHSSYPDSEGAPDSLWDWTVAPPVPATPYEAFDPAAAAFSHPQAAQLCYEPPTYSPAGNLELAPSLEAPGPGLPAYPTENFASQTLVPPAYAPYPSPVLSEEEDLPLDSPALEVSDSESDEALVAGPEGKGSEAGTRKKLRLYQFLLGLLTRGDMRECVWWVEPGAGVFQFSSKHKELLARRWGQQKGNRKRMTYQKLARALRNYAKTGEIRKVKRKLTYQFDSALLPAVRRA
Outline: as §1

ELK3 = target: T6, ELK3 (Homo sapiens, UniProt P41970 1-407); details: protein: recombinant; tags: N-terminal GST; dsDNA, one strand shown
T6 sequence: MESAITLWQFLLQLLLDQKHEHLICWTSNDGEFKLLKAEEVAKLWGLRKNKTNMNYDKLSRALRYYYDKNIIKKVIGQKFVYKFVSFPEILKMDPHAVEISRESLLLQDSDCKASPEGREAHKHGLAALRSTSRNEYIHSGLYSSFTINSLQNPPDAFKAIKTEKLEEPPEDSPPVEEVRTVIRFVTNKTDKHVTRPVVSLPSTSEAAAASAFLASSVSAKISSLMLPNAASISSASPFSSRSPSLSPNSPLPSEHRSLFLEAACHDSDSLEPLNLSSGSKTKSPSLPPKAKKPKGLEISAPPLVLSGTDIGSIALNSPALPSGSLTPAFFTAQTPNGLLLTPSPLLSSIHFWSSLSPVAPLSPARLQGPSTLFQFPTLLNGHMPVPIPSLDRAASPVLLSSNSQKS
Outline: as §1

FEV = target: T7, FEV (Homo sapiens, UniProt Q99581 1-238); details: protein: recombinant; tags: N-terminal GST; dsDNA, one strand shown
T7 sequence: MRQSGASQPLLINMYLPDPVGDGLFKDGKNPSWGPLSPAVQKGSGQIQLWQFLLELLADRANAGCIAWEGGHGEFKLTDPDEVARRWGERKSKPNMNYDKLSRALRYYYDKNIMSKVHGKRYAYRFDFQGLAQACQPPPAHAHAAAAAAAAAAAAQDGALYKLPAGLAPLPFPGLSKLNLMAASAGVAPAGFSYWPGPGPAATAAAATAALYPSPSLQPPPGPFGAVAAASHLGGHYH
Outline: as §1

ETV5 = ETV5 (Homo sapiens, UniProt P41161 1-510); details: protein: recombinant; tags: N-terminal GST; dsDNA, one strand shown
Sequence of ETV5 (P41161 whole entry): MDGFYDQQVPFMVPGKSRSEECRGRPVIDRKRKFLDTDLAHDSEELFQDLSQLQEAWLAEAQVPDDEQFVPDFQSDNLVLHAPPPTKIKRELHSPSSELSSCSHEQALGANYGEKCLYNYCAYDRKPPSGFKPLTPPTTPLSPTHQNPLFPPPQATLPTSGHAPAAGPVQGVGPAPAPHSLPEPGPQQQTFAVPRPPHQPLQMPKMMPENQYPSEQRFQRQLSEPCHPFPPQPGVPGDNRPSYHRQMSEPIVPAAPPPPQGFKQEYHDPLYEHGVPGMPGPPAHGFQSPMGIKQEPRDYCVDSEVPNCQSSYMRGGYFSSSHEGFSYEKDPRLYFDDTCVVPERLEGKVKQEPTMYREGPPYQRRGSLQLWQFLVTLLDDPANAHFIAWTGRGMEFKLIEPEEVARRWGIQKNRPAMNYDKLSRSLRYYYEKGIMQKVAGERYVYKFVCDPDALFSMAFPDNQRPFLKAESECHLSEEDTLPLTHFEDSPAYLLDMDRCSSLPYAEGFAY
Outline: as §1

HSF1 = HSF1 (Homo sapiens, UniProt Q00613 1-529); details: protein: recombinant; tags: N-terminal GST; chain copies: 3; dsDNA, one strand shown
Sequence of HSF1 (Q00613 whole entry): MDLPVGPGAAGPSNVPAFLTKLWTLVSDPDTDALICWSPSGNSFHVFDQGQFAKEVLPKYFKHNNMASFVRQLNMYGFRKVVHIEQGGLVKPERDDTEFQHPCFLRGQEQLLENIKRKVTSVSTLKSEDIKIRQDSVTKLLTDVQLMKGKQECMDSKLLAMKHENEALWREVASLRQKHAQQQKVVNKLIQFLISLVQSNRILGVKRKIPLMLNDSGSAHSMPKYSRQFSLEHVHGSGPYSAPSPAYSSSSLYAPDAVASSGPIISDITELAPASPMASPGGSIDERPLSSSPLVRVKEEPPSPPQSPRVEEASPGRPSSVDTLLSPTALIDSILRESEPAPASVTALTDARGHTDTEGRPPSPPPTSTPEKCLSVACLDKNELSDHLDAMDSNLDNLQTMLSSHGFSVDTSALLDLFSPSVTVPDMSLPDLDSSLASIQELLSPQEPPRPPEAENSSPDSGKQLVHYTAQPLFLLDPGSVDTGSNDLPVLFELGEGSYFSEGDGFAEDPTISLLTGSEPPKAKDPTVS
Outline: as §1

SPIC = target: T8, SPIC (Homo sapiens, UniProt Q8N5J4 1-248); details: protein: recombinant; tags: N-terminal GST; dsDNA, one strand shown
T8 sequence: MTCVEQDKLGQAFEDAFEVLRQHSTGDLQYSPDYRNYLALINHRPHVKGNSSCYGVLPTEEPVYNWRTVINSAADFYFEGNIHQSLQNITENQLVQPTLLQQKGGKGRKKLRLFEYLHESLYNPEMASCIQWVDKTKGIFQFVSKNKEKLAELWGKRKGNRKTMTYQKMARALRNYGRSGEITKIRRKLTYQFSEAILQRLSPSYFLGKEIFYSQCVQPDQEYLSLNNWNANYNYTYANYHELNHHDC
Outline: as §1

ELF4 = ELF4 (Homo sapiens, UniProt Q99607 1-663); details: protein: recombinant; tags: N-terminal GST; dsDNA, one strand shown
Sequence of ELF4 (Q99607 whole entry): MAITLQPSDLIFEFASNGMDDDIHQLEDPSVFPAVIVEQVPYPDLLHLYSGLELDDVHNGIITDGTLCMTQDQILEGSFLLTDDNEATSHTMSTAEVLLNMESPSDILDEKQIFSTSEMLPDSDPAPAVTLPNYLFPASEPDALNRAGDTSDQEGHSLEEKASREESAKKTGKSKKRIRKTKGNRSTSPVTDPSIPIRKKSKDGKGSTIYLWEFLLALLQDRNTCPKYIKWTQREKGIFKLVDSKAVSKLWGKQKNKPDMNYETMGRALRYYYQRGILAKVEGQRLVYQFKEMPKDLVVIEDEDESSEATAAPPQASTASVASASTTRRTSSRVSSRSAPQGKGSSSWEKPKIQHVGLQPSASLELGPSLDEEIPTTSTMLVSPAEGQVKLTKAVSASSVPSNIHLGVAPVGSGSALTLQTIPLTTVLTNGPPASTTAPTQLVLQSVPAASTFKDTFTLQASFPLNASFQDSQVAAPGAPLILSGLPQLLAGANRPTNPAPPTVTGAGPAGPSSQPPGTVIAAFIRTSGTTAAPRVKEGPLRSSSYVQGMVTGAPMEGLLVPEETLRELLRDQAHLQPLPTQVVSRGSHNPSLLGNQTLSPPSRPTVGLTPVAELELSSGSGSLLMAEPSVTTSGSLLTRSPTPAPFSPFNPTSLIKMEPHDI
Outline: as §1

ELK4 = target: T9, ELK4 (Homo sapiens, UniProt P28324-2 1-405); details: protein: recombinant; tags: N-terminal GST; dsDNA, one strand shown
T9 sequence: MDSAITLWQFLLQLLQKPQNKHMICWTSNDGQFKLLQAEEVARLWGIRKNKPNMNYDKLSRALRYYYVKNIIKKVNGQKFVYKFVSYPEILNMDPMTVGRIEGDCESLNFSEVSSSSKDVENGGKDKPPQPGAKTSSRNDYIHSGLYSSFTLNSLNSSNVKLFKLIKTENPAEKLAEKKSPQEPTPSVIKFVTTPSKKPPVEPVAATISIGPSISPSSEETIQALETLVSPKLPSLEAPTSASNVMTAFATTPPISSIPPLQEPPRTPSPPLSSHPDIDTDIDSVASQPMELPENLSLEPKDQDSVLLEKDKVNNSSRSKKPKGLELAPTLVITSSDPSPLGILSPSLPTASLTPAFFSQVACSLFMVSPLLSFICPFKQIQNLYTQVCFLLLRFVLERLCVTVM
Outline: as §1

ETV2 = target: T10, ETV2 (Homo sapiens, UniProt O00321 1-342); details: protein: recombinant; tags: N-terminal GST; dsDNA, one strand shown
T10 sequence: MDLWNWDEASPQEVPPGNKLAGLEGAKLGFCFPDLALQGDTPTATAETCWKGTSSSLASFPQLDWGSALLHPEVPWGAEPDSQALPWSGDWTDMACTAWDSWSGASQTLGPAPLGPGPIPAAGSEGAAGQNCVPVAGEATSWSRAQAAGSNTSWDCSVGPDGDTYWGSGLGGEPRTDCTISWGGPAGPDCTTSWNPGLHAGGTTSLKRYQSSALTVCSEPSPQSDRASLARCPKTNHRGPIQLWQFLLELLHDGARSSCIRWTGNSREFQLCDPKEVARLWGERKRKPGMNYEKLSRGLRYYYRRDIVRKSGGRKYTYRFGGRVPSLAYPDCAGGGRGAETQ
Outline: as §1

ELF3 = target: T11, ELF3 (Homo sapiens, UniProt P78545 1-371); details: protein: recombinant; tags: N-terminal GST; dsDNA, one strand shown
T11 sequence: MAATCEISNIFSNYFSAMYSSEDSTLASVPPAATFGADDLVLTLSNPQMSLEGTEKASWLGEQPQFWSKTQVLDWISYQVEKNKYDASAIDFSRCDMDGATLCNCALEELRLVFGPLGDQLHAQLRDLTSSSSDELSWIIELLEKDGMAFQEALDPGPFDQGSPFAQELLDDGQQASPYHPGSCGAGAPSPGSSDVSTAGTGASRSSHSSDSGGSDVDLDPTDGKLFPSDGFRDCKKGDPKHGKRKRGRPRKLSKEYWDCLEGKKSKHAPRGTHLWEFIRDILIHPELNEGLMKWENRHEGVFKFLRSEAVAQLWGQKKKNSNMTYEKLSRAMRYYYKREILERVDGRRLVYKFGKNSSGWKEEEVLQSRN
Outline: as §1

CRX = CRX (Homo sapiens, UniProt O43186 1-299); details: protein: recombinant; tags: N-terminal GST; dsDNA, one strand shown
Sequence of CRX (O43186 whole entry): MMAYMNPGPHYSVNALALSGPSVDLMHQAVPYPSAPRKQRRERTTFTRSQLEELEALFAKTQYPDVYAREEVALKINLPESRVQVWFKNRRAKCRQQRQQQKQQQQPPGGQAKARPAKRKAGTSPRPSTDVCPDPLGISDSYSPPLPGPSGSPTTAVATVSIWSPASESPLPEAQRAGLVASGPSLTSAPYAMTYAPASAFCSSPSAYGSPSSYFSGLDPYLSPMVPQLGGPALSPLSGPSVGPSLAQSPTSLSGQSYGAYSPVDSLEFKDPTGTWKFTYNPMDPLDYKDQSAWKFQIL
Outline: as §1

ETV1 = ETV1 (Homo sapiens, UniProt P50549 1-477); details: protein: recombinant; tags: N-terminal GST; dsDNA, one strand shown
Sequence of ETV1 (P50549 whole entry): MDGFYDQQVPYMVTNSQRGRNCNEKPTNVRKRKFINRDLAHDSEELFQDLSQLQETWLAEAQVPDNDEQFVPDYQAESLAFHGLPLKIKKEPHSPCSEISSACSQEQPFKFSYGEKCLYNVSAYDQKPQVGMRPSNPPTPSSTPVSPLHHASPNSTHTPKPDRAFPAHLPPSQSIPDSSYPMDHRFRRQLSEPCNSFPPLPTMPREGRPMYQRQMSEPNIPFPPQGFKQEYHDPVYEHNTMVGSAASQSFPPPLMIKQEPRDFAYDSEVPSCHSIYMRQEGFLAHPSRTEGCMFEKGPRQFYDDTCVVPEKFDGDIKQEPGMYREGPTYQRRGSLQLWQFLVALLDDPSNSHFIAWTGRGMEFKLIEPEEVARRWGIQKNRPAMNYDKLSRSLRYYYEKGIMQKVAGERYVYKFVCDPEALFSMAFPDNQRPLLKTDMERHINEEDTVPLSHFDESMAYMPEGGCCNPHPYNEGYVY
Outline: as §1

## TTGATA
FLI1
  binding signal: 1.23 fold enrichment (6-mer frequency, TF over GST control)
ELK1
  binding signal: 1.29 fold enrichment (6-mer frequency, TF over GST control)
GABPA
  binding signal: 1.31 fold enrichment (6-mer frequency, TF over GST control)
ERG
  binding signal: 1.17 fold enrichment (6-mer frequency, TF over GST control)
ELF1
  binding signal: 1.24 fold enrichment (6-mer frequency, TF over GST control)
EHF
  binding signal: 1.14 fold enrichment (6-mer frequency, TF over GST control)
SPI1
  binding signal: 1.14 fold enrichment (6-mer frequency, TF over GST control)
SPIB
  binding signal: 1.08 fold enrichment (6-mer frequency, TF over GST control)
ELK3
  binding signal: 1.01 fold enrichment (6-mer frequency, TF over GST control)
FEV
  binding signal: 1.13 fold enrichment (6-mer frequency, TF over GST control)
ETV5
  binding signal: 1.15 fold enrichment (6-mer frequency, TF over GST control)
HSF1
  binding signal: 1.19 fold enrichment (6-mer frequency, TF over GST control)
SPIC
  binding signal: 1.36 fold enrichment (6-mer frequency, TF over GST control)
ELF4
  binding signal: 1.29 fold enrichment (6-mer frequency, TF over GST control)
ELK4
  binding signal: 1.42 fold enrichment (6-mer frequency, TF over GST control)
ETV2
  binding signal: 1.23 fold enrichment (6-mer frequency, TF over GST control)
ELF3
  binding signal: 1.03 fold enrichment (6-mer frequency, TF over GST control)
CRX
  binding signal: 1.53 fold enrichment (6-mer frequency, TF over GST control)
ETV1
  binding signal: 1.25 fold enrichment (6-mer frequency, TF over GST control)
